Tests used:
Test in all cases: DAPPL (digital affinity profiling via proximity ligation, sequencing); 10 mM Tris-HCl pH 7.5, 50 mM NaCl, 1 mM DTT, 4% glycerol, room temperature, 30 min; GST-TFs on glutathione beads, 16-mer random dsDNA library, 0.1% formaldehyde crosslink after washing; high values mean tight binding
FEV = target: T1, FEV (Homo sapiens, UniProt Q99581 1-238); details: protein: recombinant; tags: N-terminal GST; dsDNA, one strand shown
T1 sequence: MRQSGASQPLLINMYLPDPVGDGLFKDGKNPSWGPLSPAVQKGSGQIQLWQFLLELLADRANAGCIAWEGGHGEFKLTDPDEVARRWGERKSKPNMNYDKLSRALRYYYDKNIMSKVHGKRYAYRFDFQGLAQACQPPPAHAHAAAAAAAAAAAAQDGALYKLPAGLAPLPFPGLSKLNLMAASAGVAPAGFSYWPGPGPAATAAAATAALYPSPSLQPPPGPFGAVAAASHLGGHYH
In short: (§1)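 Sequencing on an Illumina NextSeq500 followed washing, crosslinking with 0.1% formaldehyde, proximity ligation (BsaI/T4 ligase, 1 h, 37 °C) and PCR amplification of pools that had been incubated for 30 min at room temperature with 200 nmole of a random double-stranded 16-mer DNA library in Tris/NaCl/DTT/glycerol buffer. Each pool held DNA-barcoded human transcription factors, expressed in yeast as GST fusions and captured on glutathione beads, plus a tag-only sample. Binding signal is a hexamer's read frequency for a factor divided by its frequency in the tag-only sample.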

ETV5 = ETV5 (Homo sapiens, UniProt P41161 1-510); details: protein: recombinant; tags: N-terminal GST; dsDNA, one strand shown
In short: as §1

HSF1 = HSF1 (Homo sapiens, UniProt Q00613 1-529); details: protein: recombinant; tags: N-terminal GST; chain copies: 3; dsDNA, one strand shown
In short: as §1

SPIC = target: T2, SPIC (Homo sapiens, UniProt Q8N5J4 1-248); details: protein: recombinant; tags: N-terminal GST; dsDNA, one strand shown
T2 sequence: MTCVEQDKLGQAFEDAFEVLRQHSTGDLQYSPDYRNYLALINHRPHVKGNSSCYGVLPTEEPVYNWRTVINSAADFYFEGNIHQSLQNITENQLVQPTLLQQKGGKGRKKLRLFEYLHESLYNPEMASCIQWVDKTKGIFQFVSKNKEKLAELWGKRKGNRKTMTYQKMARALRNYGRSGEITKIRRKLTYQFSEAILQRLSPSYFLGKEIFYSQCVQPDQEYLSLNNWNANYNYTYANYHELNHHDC
In short: as §1

ELF4 = ELF4 (Homo sapiens, UniProt Q99607 1-663); details: protein: recombinant; tags: N-terminal GST; dsDNA, one strand shown
In short: as §1

ELK4 = target: T3, ELK4 (Homo sapiens, UniProt P28324-2 1-405); details: protein: recombinant; tags: N-terminal GST; dsDNA, one strand shown
T3 sequence: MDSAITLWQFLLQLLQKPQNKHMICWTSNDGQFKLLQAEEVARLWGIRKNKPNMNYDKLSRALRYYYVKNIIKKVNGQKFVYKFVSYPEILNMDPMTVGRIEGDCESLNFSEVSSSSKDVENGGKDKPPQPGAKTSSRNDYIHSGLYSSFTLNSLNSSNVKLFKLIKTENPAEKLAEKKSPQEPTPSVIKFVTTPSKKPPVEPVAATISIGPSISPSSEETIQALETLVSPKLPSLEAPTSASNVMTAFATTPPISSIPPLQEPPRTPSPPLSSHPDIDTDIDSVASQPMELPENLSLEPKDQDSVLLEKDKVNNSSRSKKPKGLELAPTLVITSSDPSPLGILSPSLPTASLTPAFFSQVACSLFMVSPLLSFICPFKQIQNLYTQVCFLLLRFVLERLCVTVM
In short: as §1

ETV2 = target: T4, ETV2 (Homo sapiens, UniProt O00321 1-342); details: protein: recombinant; tags: N-terminal GST; dsDNA, one strand shown
T4 sequence: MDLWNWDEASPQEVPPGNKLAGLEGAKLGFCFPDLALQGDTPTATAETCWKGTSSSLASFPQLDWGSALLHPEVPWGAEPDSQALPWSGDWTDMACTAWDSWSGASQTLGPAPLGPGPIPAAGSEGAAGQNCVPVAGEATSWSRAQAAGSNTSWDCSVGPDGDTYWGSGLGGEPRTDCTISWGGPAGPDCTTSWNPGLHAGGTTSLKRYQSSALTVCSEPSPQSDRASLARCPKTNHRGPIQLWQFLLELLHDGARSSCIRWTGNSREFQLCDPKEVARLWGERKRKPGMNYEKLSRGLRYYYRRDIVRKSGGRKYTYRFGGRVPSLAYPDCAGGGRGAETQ
In short: as §1

ELF3 = target: T5, ELF3 (Homo sapiens, UniProt P78545 1-371); details: protein: recombinant; tags: N-terminal GST; dsDNA, one strand shown
T5 sequence: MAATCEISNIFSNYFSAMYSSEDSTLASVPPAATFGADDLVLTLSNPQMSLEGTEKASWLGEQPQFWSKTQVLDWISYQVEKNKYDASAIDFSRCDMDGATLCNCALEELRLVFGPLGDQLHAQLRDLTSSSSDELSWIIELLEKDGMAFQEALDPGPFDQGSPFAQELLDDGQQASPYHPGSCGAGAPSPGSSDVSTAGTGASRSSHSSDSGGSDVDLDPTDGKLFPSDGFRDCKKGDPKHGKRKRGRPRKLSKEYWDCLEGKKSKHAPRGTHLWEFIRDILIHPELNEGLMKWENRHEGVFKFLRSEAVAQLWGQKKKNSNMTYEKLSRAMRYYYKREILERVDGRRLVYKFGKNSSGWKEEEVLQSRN
In short: as §1

CRX = CRX (Homo sapiens, UniProt O43186 1-299); details: protein: recombinant; tags: N-terminal GST; dsDNA, one strand shown
In short: as §1

ERF = target: T6, ERF (Homo sapiens, UniProt P50548 1-548); details: protein: recombinant; tags: N-terminal GST; dsDNA, one strand shown
T6 sequence: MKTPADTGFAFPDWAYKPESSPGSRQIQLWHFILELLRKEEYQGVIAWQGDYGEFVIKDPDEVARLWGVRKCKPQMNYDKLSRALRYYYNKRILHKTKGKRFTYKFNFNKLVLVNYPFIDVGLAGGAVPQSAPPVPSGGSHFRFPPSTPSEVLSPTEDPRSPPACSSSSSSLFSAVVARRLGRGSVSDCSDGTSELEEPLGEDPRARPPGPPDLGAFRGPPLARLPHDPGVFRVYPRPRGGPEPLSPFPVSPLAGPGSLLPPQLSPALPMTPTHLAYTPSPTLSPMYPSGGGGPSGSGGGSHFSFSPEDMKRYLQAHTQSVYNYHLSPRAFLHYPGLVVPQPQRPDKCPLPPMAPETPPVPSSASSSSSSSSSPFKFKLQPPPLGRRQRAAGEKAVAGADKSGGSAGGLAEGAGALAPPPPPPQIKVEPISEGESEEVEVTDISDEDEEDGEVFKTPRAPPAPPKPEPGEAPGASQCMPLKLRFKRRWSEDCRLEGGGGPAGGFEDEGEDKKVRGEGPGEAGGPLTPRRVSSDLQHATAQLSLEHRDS
In short: as §1

ETV3L = target: T7, ETV3L (Homo sapiens, UniProt Q6ZN32 1-361); details: protein: recombinant; tags: N-terminal GST; dsDNA, one strand shown
T7 sequence: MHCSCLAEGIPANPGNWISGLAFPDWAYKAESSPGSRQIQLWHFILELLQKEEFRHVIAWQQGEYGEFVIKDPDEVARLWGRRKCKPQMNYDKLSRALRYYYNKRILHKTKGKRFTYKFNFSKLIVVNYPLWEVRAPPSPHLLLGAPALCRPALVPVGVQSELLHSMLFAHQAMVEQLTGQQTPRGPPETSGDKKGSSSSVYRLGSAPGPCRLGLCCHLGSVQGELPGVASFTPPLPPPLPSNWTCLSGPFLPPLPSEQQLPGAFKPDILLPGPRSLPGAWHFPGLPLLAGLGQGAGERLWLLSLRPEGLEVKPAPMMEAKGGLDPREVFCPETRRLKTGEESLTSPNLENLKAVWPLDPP
In short: as §1

SPDEF = target: T8, SPDEF (Homo sapiens, UniProt O95238 1-335); details: protein: recombinant; tags: N-terminal GST; dsDNA, one strand shown
T8 sequence: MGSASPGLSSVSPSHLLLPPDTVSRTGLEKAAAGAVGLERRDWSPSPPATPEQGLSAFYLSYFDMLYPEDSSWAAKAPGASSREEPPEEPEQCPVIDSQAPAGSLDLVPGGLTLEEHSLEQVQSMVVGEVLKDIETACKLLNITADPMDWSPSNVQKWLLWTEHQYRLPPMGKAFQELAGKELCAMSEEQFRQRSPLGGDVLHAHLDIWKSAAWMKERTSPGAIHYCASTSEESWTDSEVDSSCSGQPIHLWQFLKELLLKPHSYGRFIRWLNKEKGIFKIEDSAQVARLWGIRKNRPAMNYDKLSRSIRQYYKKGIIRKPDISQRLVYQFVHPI
In short: as §1

ETV7 = target: T9, ETV7 (Homo sapiens, UniProt Q9Y603 1-341); details: protein: recombinant; tags: N-terminal GST; dsDNA, one strand shown
T9 sequence: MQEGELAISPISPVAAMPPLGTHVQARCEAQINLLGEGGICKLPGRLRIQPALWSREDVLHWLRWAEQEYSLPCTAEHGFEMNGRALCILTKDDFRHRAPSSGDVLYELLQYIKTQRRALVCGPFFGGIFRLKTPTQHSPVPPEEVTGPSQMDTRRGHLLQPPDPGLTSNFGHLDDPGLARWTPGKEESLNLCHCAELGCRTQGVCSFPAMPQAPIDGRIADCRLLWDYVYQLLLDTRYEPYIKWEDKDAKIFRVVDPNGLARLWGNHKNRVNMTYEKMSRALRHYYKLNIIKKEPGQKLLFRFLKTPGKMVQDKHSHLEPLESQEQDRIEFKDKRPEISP
In short: as §1

ELF5 = target: T10, ELF5 (Homo sapiens, UniProt Q9UKW6-2 1-255); details: protein: recombinant; tags: N-terminal GST; dsDNA, one strand shown
T10 sequence: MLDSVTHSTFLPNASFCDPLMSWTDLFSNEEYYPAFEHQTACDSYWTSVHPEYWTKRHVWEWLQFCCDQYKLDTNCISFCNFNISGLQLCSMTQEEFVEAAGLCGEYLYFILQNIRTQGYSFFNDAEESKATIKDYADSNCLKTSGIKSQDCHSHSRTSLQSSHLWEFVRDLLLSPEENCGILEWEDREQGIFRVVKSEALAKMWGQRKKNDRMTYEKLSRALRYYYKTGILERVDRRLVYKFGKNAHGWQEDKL
In short: as §1

ETV3 = target: T11, ETV3 (Homo sapiens, UniProt P41162-2 1-143); details: protein: recombinant; tags: N-terminal GST; dsDNA, one strand shown
T11 sequence: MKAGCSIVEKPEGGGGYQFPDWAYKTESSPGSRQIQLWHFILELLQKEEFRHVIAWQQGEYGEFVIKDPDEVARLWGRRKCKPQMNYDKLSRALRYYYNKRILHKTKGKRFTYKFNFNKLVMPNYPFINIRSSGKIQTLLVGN
In short: as §1

ETV1 = ETV1 (Homo sapiens, UniProt P50549 1-477); details: protein: recombinant; tags: N-terminal GST; dsDNA, one strand shown
In short: as §1

ETS2 = target: T12, ETS2 (Homo sapiens, UniProt P15036 1-469); details: protein: recombinant; tags: N-terminal GST; dsDNA, one strand shown
T12 sequence: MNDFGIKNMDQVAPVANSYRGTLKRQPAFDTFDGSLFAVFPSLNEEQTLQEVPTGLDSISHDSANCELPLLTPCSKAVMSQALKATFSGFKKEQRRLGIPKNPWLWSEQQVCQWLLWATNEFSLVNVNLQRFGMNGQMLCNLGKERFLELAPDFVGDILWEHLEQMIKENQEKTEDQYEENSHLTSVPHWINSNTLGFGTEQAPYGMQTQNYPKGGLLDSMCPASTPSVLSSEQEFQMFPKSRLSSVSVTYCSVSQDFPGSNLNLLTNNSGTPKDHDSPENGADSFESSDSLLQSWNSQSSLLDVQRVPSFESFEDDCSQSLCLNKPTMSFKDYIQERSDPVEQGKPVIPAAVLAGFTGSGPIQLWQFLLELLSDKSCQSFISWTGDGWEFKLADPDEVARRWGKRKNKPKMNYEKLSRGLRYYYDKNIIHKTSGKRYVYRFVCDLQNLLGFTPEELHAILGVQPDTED
In short: as §1

ETV6 = ETV6 (Homo sapiens, UniProt P41212 1-452); details: protein: recombinant; tags: N-terminal GST; dsDNA, one strand shown
In short: as §1

Chain of ELF4 (Q99607 whole entry): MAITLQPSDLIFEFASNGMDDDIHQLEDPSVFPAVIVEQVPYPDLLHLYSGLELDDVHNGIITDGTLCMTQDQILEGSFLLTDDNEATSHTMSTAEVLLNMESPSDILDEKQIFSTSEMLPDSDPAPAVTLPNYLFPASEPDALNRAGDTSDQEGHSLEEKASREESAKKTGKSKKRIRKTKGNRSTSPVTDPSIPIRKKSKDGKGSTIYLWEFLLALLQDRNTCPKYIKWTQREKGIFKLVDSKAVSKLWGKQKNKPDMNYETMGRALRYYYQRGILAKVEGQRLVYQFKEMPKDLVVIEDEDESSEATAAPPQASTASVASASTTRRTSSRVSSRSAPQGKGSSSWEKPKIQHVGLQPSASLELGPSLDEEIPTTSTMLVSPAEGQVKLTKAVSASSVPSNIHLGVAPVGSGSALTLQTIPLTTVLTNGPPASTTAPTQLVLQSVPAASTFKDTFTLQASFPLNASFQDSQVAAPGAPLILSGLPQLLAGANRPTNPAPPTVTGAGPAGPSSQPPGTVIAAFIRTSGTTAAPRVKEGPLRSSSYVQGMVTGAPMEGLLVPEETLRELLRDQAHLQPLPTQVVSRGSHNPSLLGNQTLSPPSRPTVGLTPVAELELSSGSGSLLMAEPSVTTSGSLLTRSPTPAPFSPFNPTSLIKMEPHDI
Chain of ETV5 (P41161 whole entry): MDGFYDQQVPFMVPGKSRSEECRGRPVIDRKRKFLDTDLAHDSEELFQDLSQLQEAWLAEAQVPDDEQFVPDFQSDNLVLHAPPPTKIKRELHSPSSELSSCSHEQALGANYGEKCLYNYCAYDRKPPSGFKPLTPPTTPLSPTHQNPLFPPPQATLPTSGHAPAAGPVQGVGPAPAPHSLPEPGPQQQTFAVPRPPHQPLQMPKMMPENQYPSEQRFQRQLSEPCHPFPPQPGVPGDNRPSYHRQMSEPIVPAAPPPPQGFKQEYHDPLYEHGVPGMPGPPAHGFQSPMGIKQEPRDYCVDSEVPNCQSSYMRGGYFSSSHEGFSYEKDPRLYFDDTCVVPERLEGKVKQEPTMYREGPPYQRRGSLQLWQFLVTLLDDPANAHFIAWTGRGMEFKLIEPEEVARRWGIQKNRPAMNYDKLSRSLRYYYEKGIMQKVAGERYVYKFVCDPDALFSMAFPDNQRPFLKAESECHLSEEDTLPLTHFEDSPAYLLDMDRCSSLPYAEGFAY
Chain of CRX (O43186 whole entry): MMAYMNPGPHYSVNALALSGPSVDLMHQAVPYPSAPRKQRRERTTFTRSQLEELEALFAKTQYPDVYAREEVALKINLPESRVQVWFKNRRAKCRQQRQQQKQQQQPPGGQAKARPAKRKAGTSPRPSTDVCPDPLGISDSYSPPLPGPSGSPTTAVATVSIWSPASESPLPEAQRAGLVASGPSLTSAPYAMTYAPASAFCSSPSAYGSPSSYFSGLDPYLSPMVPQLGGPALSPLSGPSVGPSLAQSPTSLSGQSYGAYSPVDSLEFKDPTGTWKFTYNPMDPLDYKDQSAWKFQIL
Chain of HSF1 (Q00613 whole entry): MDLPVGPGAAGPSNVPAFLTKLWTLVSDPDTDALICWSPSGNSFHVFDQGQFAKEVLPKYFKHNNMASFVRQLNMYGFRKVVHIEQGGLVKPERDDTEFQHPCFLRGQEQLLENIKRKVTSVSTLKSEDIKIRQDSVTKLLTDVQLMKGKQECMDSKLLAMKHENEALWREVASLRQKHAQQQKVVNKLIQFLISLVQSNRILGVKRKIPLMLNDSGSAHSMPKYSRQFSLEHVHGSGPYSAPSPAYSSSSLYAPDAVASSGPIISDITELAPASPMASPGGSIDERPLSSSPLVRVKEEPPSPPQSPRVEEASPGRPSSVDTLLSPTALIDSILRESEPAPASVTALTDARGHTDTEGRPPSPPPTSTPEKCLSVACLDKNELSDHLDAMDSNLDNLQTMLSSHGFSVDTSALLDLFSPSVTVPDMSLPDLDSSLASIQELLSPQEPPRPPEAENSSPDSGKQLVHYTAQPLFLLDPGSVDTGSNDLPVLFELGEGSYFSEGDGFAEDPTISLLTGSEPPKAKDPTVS
Chain of ETV1 (P50549 whole entry): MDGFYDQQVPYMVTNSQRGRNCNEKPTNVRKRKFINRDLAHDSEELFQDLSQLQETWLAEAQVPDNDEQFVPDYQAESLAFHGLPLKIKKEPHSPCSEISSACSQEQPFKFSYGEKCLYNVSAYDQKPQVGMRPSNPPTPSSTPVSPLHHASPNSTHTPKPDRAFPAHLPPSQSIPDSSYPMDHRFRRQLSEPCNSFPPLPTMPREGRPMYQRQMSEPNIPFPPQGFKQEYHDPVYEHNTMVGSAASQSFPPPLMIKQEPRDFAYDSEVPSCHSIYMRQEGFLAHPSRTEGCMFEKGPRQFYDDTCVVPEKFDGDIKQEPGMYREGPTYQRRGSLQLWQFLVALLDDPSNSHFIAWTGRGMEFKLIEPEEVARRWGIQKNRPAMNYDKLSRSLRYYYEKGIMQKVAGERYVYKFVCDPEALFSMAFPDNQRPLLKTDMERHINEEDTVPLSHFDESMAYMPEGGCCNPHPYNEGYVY
Chain of ETV6 (P41212 whole entry): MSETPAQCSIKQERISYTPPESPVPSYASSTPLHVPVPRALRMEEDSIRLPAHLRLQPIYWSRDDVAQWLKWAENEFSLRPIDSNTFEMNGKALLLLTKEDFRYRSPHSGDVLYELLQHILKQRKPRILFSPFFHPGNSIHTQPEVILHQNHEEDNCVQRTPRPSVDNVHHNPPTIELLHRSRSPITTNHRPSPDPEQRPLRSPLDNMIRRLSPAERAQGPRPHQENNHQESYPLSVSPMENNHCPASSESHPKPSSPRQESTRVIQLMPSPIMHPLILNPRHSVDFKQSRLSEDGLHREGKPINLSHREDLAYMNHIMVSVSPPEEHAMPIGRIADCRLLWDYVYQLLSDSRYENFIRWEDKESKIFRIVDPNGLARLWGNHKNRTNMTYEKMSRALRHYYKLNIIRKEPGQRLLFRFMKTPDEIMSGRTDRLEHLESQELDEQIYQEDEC

Sequence | binding signal (FEV) | binding signal (ETV5) | binding signal (HSF1) | binding signal (SPIC) | binding signal (ELF4) | binding signal (ELK4) | binding signal (ETV2) | binding signal (ELF3) | binding signal (CRX) | binding signal (ERF) | binding signal (ETV3L) | binding signal (SPDEF) | binding signal (ETV7) | binding signal (ELF5) | binding signal (ETV3) | binding signal (ETV1) | binding signal (ETS2) | binding signal (ETV6)
TCCCAG | 1.08 fold enrichment (6-mer frequency, TF over GST control) | 1.06 fold enrichment (6-mer frequency, TF over GST control) | 1.16 fold enrichment (6-mer frequency, TF over GST control) | 1.01 fold enrichment (6-mer frequency, TF over GST control) | 1.15 fold enrichment (6-mer frequency, TF over GST control) | 1.25 fold enrichment (6-mer frequency, TF over GST control) | 1.02 fold enrichment (6-mer frequency, TF over GST control) | 1.14 fold enrichment (6-mer frequency, TF over GST control) | 1.19 fold enrichment (6-mer frequency, TF over GST control) | 1.05 fold enrichment (6-mer frequency, TF over GST control) | 1.08 fold enrichment (6-mer frequency, TF over GST control) | 1.07 fold enrichment (6-mer frequency, TF over GST control) | 1.16 fold enrichment (6-mer frequency, TF over GST control) | 1.12 fold enrichment (6-mer frequency, TF over GST control) | 1.07 fold enrichment (6-mer frequency, TF over GST control) | – | – | –
ATCCAA | 1.19 fold enrichment (6-mer frequency, TF over GST control) | 1.13 fold enrichment (6-mer frequency, TF over GST control) | 1.29 fold enrichment (6-mer frequency, TF over GST control) | 1.12 fold enrichment (6-mer frequency, TF over GST control) | 1.23 fold enrichment (6-mer frequency, TF over GST control) | 1.16 fold enrichment (6-mer frequency, TF over GST control) | 1.09 fold enrichment (6-mer frequency, TF over GST control) | 1.28 fold enrichment (6-mer frequency, TF over GST control) | 1.63 fold enrichment (6-mer frequency, TF over GST control) | – | 1.2 fold enrichment (6-mer frequency, TF over GST control) | 1.22 fold enrichment (6-mer frequency, TF over GST control) | 1.19 fold enrichment (6-mer frequency, TF over GST control) | 1.11 fold enrichment (6-mer frequency, TF over GST control) | 1.11 fold enrichment (6-mer frequency, TF over GST control) | 1.18 fold enrichment (6-mer frequency, TF over GST control) | 1.18 fold enrichment (6-mer frequency, TF over GST control) | 1.11 fold enrichment (6-mer frequency, TF over GST control)

Source: paper PMC7862700, “An all-to-all approach to the identification of sequence-specific readers for epigenetic DNA modifications on cytosine”
